Source: PubChem (several laboratories)
An excerpt weighted towards active compounds, which were near 2.7% of everything screened.
SENP7 inh – blocks the human protease SENP7; AID 434973; recombinant SENP7, Z-RLRGG-aminoluciferin luminescence, 40 min; 1.5% of 330,000 active; inhibition, % at 5 µM; Q9BQF6;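 active means inhibition above about 50% at the single test dose, limit read from the data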;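 further: plate controls were DMSO with enzyme for no effect and no enzyme buffer wells for full effect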
Target sequence (Q9BQF6 706-1050 limits assumed): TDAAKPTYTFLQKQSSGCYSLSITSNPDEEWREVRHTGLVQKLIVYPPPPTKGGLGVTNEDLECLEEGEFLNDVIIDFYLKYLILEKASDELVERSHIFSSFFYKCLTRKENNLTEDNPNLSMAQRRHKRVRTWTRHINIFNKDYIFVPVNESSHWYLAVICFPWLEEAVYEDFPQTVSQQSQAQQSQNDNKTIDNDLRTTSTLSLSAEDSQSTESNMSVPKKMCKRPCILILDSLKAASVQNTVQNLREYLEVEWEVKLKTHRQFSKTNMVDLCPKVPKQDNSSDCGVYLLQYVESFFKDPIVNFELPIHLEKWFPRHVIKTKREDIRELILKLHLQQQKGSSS
HSP90 inh – blocks HSP90-mediated luciferase refolding in reticulocyte lysate | AID 1789 | inhibition, % at 5.6 µM | Rabbit reticulocyte lysate, luciferase refolding luminescence, 3 h | 0.91% of 290,000 active;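 active means inhibition above the screen-wide mean plus 3 SD, computed separately per campaign, cut at about 16% in these data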;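 further: 0% = DMSO wells and 100% = 60 µM geldanamycin wells; inhibitors lower the luminescence because luciferase stays unfolded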
SENP8 block-1 – blocks the human protease SENP8 | inhibition, % at 10 µM | 1.2% of 330,000 active | purified SENP8, Z-RLRGG-aminoluciferin cleavage, luminescence | Q96LD8; in the data active means inhibition above about 50%
Target sequence (Q96LD8 whole entry, looked up): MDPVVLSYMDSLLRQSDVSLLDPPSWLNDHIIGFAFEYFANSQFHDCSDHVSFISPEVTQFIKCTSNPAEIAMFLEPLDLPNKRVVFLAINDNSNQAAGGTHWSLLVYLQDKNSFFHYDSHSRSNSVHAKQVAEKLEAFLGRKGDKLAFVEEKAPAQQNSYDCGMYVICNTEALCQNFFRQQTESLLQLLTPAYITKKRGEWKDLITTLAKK
SENP8 block-2 – SENP8 (human) protease inhibition; recombinant SENP8, Nedd8 substrate fluorescence; AID 602440; 0.64% of 360,000 active; inhibition, % at 20 µM; Q96LD8; in the data active means inhibition mostly above about 40%, no sharp cut-off; inactive means mostly below about 27%
SENP6 inh – SENP6 protease inhibition; Recombinant SENP6 catalytic domain, aminoluciferin luminescence; inhibition, % at 10 µM; 1.8% of 330,000 active;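 active means inhibition above about 50% at the single tested dose, limit read from the data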;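 further: plate controls were DMSO wells with enzyme for no effect and DMSO wells lacking enzyme for full effect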
SENP8 conf – human SENP8 inhibition, confirmed; shares compounds with SENP7 inh; Recombinant SENP8, Z-RLRGG-aminoluciferin luminescence, 60 min; inhibition, % at 12.5 µM; 40% of 6,200 active; AID 488912;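 active means mean inhibition across replicates above about 50%, limit read from the data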
SENP6 confirm – confirmation of human SENP6 protease inhibitors; shares compounds with SENP7 inh; recombinant SENP6, Z-RLRGG-aminoluciferin luminescence; inhibition, % at 12.5 µM; 58% of 6,200 active; AID 488915
SENP7 conf – human SENP7 inhibition, confirmed. recombinant SENP7, Z-RLRGG-aminoluciferin luminescence, 40 min. shares compounds with SENP7 inh. inhibition, % at 12.5 µM. 69% of 6,200 active
Casp3 select – selectivity test for SENP inhibitors: human caspase-3 inhibition. shares compounds with SENP7 inh. purified caspase-3, Z-DEVD-aminoluciferin luminescence, 60 min. inhibition, % at 12.5 µM. 60% of 6,200 active;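 active means mean inhibition above about 50%, limit read from the data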;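 further: plate controls were enzyme with DMSO for no effect and wells without caspase-3 for full effect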
Luc interf – interferes with luciferase luminescence in SENP counter-screen; shares compounds with SENP7 inh; Pre-incubated SENP8/Z-RLRGG-aminoluciferin, luciferase luminescence interference; inhibition, % at 12.5 µM; 39% of 6,200 active; AID 488919;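 active means mean inhibition above about 50% when retested at one dose, limit read from the data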;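 further: plate controls were DMSO wells with completed reaction for no effect and substrate without enzyme for full effect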
Starred values were filed as active, the others as inactive; . = no result shown.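 How the source made its calls, unless noted: active means mean inhibition above about 50% in the one-dose retest (limit read from the data); inactive means the rest.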

SMILES | SENP7 inh | HSP90 inh | SENP8 block-1 | SENP8 block-2 | SENP6 inh | SENP8 conf | SENP6 confirm | SENP7 conf | Casp3 select | Luc interf
O=C1CN(C(=O)c2c(F)cccc2F)C(c2ccccc2)c2cc(Br)ccc2N1 (configuration not stated) | 1 | 3 | 7 | 7 | -5 | . | . | . | . | .
COc1ccc2[nH]c3c(=O)n(Cc4ccc(C(=O)N5CCCCCC5)cc4)c(=S)[nH]c3c2c1 | 38 | 1 | 28 | -249 | 25 | . | . | . | . | .
CC1=NN(C(N)=S)C(=O)C1N=Nc1ccccc1Cl (configuration not stated) | 53* | 6 | 83* | 42* | 89* | 43 | 90* | 98* | 82* | 31
COc1cc(/C=C(\C#N)C(=O)Nc2ccccc2C(=O)O)cc(Cl)c1OC | 1 | 0 | -1 | 12 | -8 | . | . | . | . | .
N/C(=N\OC(=O)c1cc(Br)ccc1Cl)c1ccccn1 | 34 | 1 | 24 | 15 | 38 | . | . | . | . | .
O=[N+]([O-])c1ccccc1CSc1nc2ccccc2o1 | 9 | 0 | 29 | 17 | 55* | 18 | 14 | 49 | 7 | 9
NC1=C(Br)C(=O)c2ccccc2C1=O | 49 | 9 | 54* | 104* | 76* | 36 | 63* | 27 | 78* | 2
N/C(=N\OC(=O)c1cccc(Cl)c1)c1ccncc1 | 7 | 2 | 3 | 14 | -26 | . | . | . | . | .
c1ccc(Nc2ccccc2)cc1 | 6 | . | -4 | 9 | -1 | . | . | . | . | .
Cc1ccc(-c2cc(C(=O)N/N=C/c3ccccc3O)n[nH]2)o1 | 52* | -2 | 49 | 6 | 67* | -1 | -3 | 86* | 53* | 30
CC(C)C[C@H]1CN(CCCC[C@H]2CNC(=O)C(=O)N2CCC2CCCCC2)C(=O)C(=O)N1CC1CCCCC1 | . | . | . | 14 | . | . | . | . | . | .
C/C(=N/NC(=O)Nc1ccccc1)c1ccc(C)cc1 | -9 | -5 | -6 | 25 | -3 | . | . | . | . | .
Cc1cc(C)c(NC(=O)CSCc2c(C)noc2C)c(C)c1 | 3 | . | 6 | 8 | 7 | . | . | . | . | .
CC(C)(C)OC(=O)N[C@@H](Cc1ccccc1)C(=O)N[C@@H](CO)[C@H](O)[C@@H]1C[C@@H]1C(=O)N1CCCC1 | 0 | -7 | -1 | 13 | -5 | . | . | . | . | .
Cc1cccc(-c2nnc(-c3ccc(N)cc3)o2)c1 | 53* | 7 | 37 | -351 | 8 | 47 | 65* | 88* | 63* | 40
CS(=O)(=O)N1CCc2cc(C(=O)N3CCOCC3)ccc21 | -4 | -3 | -4 | 23 | -12 | . | . | . | . | .
N/C(=N\OC(=O)C1CCCCC1)c1cccc(Br)c1 | 48 | -2 | 27 | 11 | 69* | 45 | 46 | 80* | 69* | 51*
Cc1ccc(NC2=C(N3CCCCC3)C(=O)c3ccccc3C2=O)cc1 | -21 | 5 | 52* | 82* | 66* | 8 | 90* | 74* | 95* | 10
O=C(O)c1ccccc1N/N=C\c1ccnc2ccccc12 | 38 | 4 | 90* | -29 | 94* | 12 | 100* | 103* | 97* | 94*
Cc1cccc(Nc2nnc(SCc3cn4ccsc4n3)s2)c1 | 61* | 4 | 42 | 17 | 56* | 41 | 40 | 72* | 45 | 55*
C=CC[C@@H](CC(=O)N[C@H](CO)Cc1ccccc1)C(=O)N[C@@H](C)COC(=O)[C@@H](CC=C)CC(=O)OC(C)(C)C | -10 | . | -14 | 15 | -16 | . | . | . | . | .
Clc1cccc(-c2nnc(-c3ccccc3)o2)c1 | 94* | 4 | 92* | 5 | 95* | 93* | 97* | 102* | 94* | 94*
Cc1ccc(N2CC(C(=O)Nc3ccccc3N3CCCC3)CC2=O)cc1 (configuration not stated) | 2 | -3 | 6 | 12 | -12 | . | . | . | . | .
C/C(=N\Nc1ccc([N+](=O)[O-])cc1)c1ccco1 | 70* | -7 | 58* | -20 | 74* | 27 | 51* | 84* | 46 | 16
CSc1nc(O)c(Nc2cccc(Cl)c2)c(=O)[nH]1 | -3 | 3 | 10 | 15 | -12 | . | . | . | . | .
SMILES | SENP7 inh | HSP90 inh | SENP8 block-1 | SENP8 block-2 | SENP6 inh | SENP8 conf | SENP6 confirm | SENP7 conf | Casp3 select | Luc interf
COc1ccc2[nH]c3c(NCCCOC(C)C)ncnc3c2c1 | 96* | -4 | 90* | -267 | 93* | 90* | 93* | 101* | 96* | 93*
CCCCNC(=O)C1c2ccccc2OCC(=O)N1Cc1ccco1 (configuration not stated) | . | . | . | 18 | . | . | . | . | . | .
CN=c1scc(C)n1/N=C/c1ccc(O)cc1O | 78* | 8 | 76* | -33 | 78* | 90* | 88* | 99* | 88* | 86*
N/C(=N\OC(=O)c1cc(Cl)ccc1Cl)c1cccnc1 | 0 | 6 | -10 | 19 | -14 | . | . | . | . | .
Cc1nn(C(=O)/C(C#N)=C/N(C)C)c(C)c1C | 3 | -1 | 1 | 5 | -9 | . | . | . | . | .
Oc1ccc(F)cc1-c1cc(-c2ccc3c(c2)OCCO3)n[nH]1 | 75* | -4 | 84* | 11 | 88* | 88* | 88* | 100* | 59* | 57*
NS(=O)(=O)c1ccc(CCNS(=O)(=O)c2ccc(Cl)cc2)cc1 | 8 | -1 | 1 | 14 | -9 | . | . | . | . | .
Cc1nn(-c2ccc(F)cc2)c2sc(C(=O)O)cc12 | 98* | -1 | 0 | 8 | -10 | 4 | 2 | 6 | -3 | -13
O=C(O)c1ccc(/C=N/Nc2ccc(Cl)nn2)cc1 | 76* | -7 | 65* | 17 | 72* | 19 | 26 | 20 | 81* | 10
O=C(Nc1ccc(N2CCCC2)cc1)c1cccc(Cl)c1 | 94* | 8 | 87* | 30 | 88* | 3 | 56* | 51* | 73* | 9
CCNC(=O)Oc1ccc[nH]c1=O | 14 | 3 | 13 | 16 | 51* | -3 | 0 | -6 | 4 | 3
O=c1ccnc(S/C=C/c2ccccc2)[nH]1 | -2 | 5 | 71* | 9 | 83* | 78* | 73* | 89* | 87* | 76*
Cc1cc(N/C=C/C(=O)c2cccs2)ccc1F | 46 | 3 | 82* | -162 | 85* | 88* | 90* | 101* | 87* | 42
O=C(Nc1ccccc1F)c1c[nH]c(=O)[nH]c1=O | 29 | 0 | 23 | 28 | 51* | 40 | 35 | 70* | 76* | 49
